PMC12136788
Numbering of substitutions follows the chain as printed. The full ranking holds about 24,000 sequences; the median of “enrichment r” is about 0.99, and the highest 2% start at about 3.7. Only a selection was taken, and the highest values are over-represented in it overall.

T1: UNK ZnF1-3 (human, UniProt Q9C0B0 31-174)
T1 sequence: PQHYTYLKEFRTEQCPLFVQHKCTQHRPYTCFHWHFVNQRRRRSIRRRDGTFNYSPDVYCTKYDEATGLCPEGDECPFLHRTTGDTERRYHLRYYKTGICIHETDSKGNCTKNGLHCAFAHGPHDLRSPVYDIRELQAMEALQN

B1: chr5:138654669:138654670:+_ENSG00000015479_ENST00000502499|hu_hu|motif|central (ssRNA)
RNA: GGGAGUUCUACAGUCCGACGAUCUUUCUUUAUUCUUUUAUACUUCUGGGAUAAAUGAACUCUCACUGGCUUGCCAAAUACGGACGCUGGUGUGGUUGUGUAAUAAUCCACUGCGGCCUGAGCAUCCUCUGUGGUUGCCAUUUCCAACAGAGGAUUGAGCAUCA
B2: 59350742_59359075_1706_CDS_ENSG00000157450_ENST00000557998|human|control|control (ssRNA)
RNA: GGGAGUUCUACAGUCCGACGAUCGUUCUGUGACGACCCUCCACAUGGUGAGUGCUGGGGACAGCAGGAAGGUAACCUUGGCAUUGCAGGAGGGCCAGUUUCCGUUACAGCACUAGAUGUAGUUCUCCUUGAGUCAUCUCCUAUCAACAGAGGAUUGAGCAUCA
B3: chr13:100518589:100518590:+_ENSG00000125246_ENST00000339105|hu_mus|FALSE|FALSE (ssRNA)
RNA: GGGAGUUCUACAGUCCGACGAUCUUCCCUUGACUGUCUGAGAAGUCCGUCUUCAUCUCGGAAGUCAAUGUACACAAGAUCUAUGGCUUGUAGGCCAAAGGCUUUUGCCGUGACAACAACCUUCUGCCGGGCAUAGAGGAUGUCCAACAGAGGAUUGAGCAUCA
B4: chr17:65337090:65337091:-_ENSG00000197170_ENST00000584008|hu_mus|FALSE|FALSE (ssRNA)
RNA: GGGAGUUCUACAGUCCGACGAUCCCAGUCAUUUAAUAAAUUAUUUGGAUCCUUGGGUCUCUGGAAGUUGAUGACUCCAGCCAACCUGUCUACUUUAGCAAAGAUGGUCUUGUUAACGACUAGAUUCGAGAGGAAAGCCUCUGACAACAGAGGAUUGAGCAUCA
B5: chr12:35831226:35831227:+_ENSMUSG00000020590_ENSMUST00000048519|mus_mus|motif|central (ssRNA)
RNA: GGGAGUUCUACAGUCCGACGAUCUCAGCAGAAGACAUAUAGCCUCUUUGUGUCUAUGUUCAUCUGUGCAACAAGUGCACGGAAUAGAAUAAUUUUAUUAACCAGAGAAUACUGUACUCUACUCAUCGGUUAAACACUCUACACCAACAGAGGAUUGAGCAUCA
B6: chr9:91093546:91093547:+_ENSG00000106723_ENST00000375859|hu_mus|FALSE|FALSE (ssRNA)
RNA: GGGAGUUCUACAGUCCGACGAUCUACAUCAUAAUUAUAAAAAUUACUUACAGAAUUAACAGUUGUACUGUGUAUACUUCUAAAUGCAGAGAACAGGGAACCGUCUACACGUUGUAUAAAAUAAAAUUAAAAUUAAAAAUGAAUCAACAGAGGAUUGAGCAUCA
B7: chr9:91093546:91093547:+_ENSG00000106723_ENST00000375859|hu_mus|motif|central (ssRNA)
RNA: B6 RNA with U80G, A81G
B8: chr1:10024197:10024198:-_ENSMUSG00000025917_ENSMUST00000027050|mus_mus|FALSE|FALSE (ssRNA)
RNA: GGGAGUUCUACAGUCCGACGAUCCAGCAUCUGUGUACUAACAUCAAUCCCGGAGAGCCAGCAGCCAUAACCAGGGUGGCUAUGAUACCAACCGAUUGCAUUCUCAAGGCGGCCAACCUGUUUGGCAUUUUCUAUGUAUGCAGCCAACAGAGGAUUGAGCAUCA
B9: chr1:225700702:225700703:-_ENSG00000154380_ENST00000366843|hu_hu|motif|central (ssRNA)
RNA: GGGAGUUCUACAGUCCGACGAUCACCAAUAGCAUUCCCUCCACUUGGGAAAGAGGUAUCCUCCAUCCGUGACACUUUCCGGAGUUUUGCUCCGGCAAUUGCAGCUGCAAGUCCAGUUAAAGGGCGAUUGUCUUCUGACAUGGACAACAGAGGAUUGAGCAUCA
B10: chr17:32491106:32491107:-_ENSMUSG00000024050_ENSMUST00000163107|mus_hu|FALSE|FALSE (ssRNA)
RNA: GGGAGUUCUACAGUCCGACGAUCAUCGAUAACCAAAAUGUGGCCACUGAAAAAAGUUAAAAGGUCAAUCAGCUCCUGGCUUCUAGCUGGCCCAGGAUUGCAAAAUAAAAAGAUCCACGUUCCUUAUUCUCUACACAAAACGCGCAACAGAGGAUUGAGCAUCA
B11: chr6:21597833:21597834:+_ENSG00000124766_ENST00000244745|hu_mus|motif|central (ssRNA)
RNA: GGGAGUUCUACAGUCCGACGAUCAAAGUUAAAACUCUAGCCCUUCAGUGAAGGAGACGUAAAAUGGCGUGGGUAACAACACGGGAAAAAAAAAAAAAACGAAGAAAAAGAAAGAAAAUAAAAAAGAAGAUAAAGAAACGAGGUCAACAGAGGAUUGAGCAUCA
B12: chr6:21597833:21597834:+_ENSG00000124766_ENST00000244745|hu_mus|FALSE|FALSE (ssRNA)
RNA: B11 RNA with G82U, G83A
B13: chr2:48026839:48026840:+_ENSG00000116062_ENST00000540021|hu_hu|hu_hu_hu_mus_False|28_88 (ssRNA)
RNA: GGGAGUUCUACAGUCCGACGAUCAUAGUGAGCCACUAGCGUCCUAAAUCUCGAACAGUGGCGGUCAUCCGAAAACUGGCCGAUGAAAAACUUGCCCAGUGAAGUGUCAACAAAGCAAACACCAUACACACGAGUGUGACCAGACAACAGAGGAUUGAGCAUCA
B14: chr14:78183846:78183847:+_ENSG00000119705_ENST00000557342|hu_hu|hu_hu_hu_mus_False|58_98 (ssRNA)
RNA: GGGAGUUCUACAGUCCGACGAUCUCUCAGAAAUCUUUCUUUCUUUUAUGUUUGAGCUCCGUGCAAAGCCUUUGCUCUUCUAGUGUGAACGUGGAUCUAUGGGAGGGAAAGCACUGUCAGAAAAGGUAAUUUUUUUUUUAAAGACAACAGAGGAUUGAGCAUCA
B15: chr1:100342015:100342016:+_ENSG00000162688_ENST00000361915|hu_hu|motif|central (ssRNA)
RNA: GGGAGUUCUACAGUCCGACGAUCAGAUUCUUCCAUGGAGAAGUCUAUCUCUUCAAAUGGGAAAGUAAAAUACCUGGUAACGGAAGGAUGCUUUCUAGUGACAGGUCCUAGUUUUGGACCAUGGCCAGCCAGUCGUUCAUAAAACAACAGAGGAUUGAGCAUCA

These binders were tested against T1, UNK ZnF1-3 (assay: nsRBNS (natural sequence RNA bind-n-seq); RBNS binding buffer (assumed for nsRBNS): 25 mM Tris pH 7.5, 150 mM KCl, 3 mM MgCl2, 0.01% Triton X-100, 500 ug/ml BSA, 20 U/ml SUPERase-In, 4 C; UNK is unkempt and MSI1 is Musashi-1; names of the RNAs are library labels; protein concentration not given here; high values mean tight binding).
B1 gave a binding signal of 0.487 enrichment R.
B2 gave a binding signal of 0.898 enrichment R.
B3 gave a binding signal of 0.641 enrichment R.
Binder B4 has a binding signal of 1.07 enrichment R.
With B5 the binding signal was 0.463 enrichment R.
Work on B6 yielded a binding signal of 7.07 enrichment R.
B7 was tested, and the binding signal was 4.68 enrichment R.
With B8 the binding signal was 1.5 enrichment R.
Binder B9 has a binding signal of 0.794 enrichment R.
B10 was tested, and the binding signal was 1.24 enrichment R.
B11 showed a binding signal of 5.74 enrichment R.
Binder B12 has a binding signal of 7.3 enrichment R.
Binder B13 has a binding signal of 1.25 enrichment R.
In the case of B14, the binding signal is reported as 1.14 enrichment R.
In the case of B15, the binding signal is reported as 0.918 enrichment R.
